Experimental findings from ChEMBL document CHEMBL1961873, “Compounds: GSK PKIS; Assays: Nanosyn kinase panel” (2012) are described below.

“And” between values parts separate entries of the source, which are not always exact repeats. Equal values may be shown once.

Experiment [1] addresses T1, Ephrin type-B receptor 2 (Homo sapiens) (UniProt P29323).
T1 sequence (whole entry): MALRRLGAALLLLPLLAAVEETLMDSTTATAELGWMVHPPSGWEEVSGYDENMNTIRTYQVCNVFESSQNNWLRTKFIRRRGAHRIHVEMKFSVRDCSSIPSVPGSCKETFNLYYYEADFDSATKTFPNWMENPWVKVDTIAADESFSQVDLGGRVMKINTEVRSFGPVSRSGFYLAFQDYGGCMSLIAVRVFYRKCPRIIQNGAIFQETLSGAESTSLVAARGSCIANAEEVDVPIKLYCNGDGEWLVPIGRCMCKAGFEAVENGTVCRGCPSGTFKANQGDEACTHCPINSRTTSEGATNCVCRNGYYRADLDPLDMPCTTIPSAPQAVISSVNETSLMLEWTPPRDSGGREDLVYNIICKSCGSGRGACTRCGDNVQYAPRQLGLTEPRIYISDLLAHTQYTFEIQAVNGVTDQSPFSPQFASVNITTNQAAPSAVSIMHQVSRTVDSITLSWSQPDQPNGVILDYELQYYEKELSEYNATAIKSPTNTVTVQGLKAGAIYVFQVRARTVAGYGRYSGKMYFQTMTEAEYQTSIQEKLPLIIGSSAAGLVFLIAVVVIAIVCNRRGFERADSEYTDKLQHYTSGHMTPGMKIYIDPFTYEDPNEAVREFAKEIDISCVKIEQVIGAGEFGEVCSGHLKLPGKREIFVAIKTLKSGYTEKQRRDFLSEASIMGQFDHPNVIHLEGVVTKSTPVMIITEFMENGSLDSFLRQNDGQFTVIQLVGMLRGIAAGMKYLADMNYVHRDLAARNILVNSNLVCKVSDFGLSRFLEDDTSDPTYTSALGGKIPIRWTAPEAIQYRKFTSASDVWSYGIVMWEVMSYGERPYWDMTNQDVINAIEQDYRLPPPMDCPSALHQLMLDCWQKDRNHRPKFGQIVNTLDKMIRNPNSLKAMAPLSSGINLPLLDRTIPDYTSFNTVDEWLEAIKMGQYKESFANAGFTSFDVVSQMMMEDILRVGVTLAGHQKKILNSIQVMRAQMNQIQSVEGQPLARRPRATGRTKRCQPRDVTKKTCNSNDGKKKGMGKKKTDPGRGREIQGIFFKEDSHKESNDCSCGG
The following applies: at 1 µM.

For experiment [2], the target named is T2, Ephrin type-B receptor 3 (Homo sapiens) (UniProt P54753).
T2 sequence (whole entry): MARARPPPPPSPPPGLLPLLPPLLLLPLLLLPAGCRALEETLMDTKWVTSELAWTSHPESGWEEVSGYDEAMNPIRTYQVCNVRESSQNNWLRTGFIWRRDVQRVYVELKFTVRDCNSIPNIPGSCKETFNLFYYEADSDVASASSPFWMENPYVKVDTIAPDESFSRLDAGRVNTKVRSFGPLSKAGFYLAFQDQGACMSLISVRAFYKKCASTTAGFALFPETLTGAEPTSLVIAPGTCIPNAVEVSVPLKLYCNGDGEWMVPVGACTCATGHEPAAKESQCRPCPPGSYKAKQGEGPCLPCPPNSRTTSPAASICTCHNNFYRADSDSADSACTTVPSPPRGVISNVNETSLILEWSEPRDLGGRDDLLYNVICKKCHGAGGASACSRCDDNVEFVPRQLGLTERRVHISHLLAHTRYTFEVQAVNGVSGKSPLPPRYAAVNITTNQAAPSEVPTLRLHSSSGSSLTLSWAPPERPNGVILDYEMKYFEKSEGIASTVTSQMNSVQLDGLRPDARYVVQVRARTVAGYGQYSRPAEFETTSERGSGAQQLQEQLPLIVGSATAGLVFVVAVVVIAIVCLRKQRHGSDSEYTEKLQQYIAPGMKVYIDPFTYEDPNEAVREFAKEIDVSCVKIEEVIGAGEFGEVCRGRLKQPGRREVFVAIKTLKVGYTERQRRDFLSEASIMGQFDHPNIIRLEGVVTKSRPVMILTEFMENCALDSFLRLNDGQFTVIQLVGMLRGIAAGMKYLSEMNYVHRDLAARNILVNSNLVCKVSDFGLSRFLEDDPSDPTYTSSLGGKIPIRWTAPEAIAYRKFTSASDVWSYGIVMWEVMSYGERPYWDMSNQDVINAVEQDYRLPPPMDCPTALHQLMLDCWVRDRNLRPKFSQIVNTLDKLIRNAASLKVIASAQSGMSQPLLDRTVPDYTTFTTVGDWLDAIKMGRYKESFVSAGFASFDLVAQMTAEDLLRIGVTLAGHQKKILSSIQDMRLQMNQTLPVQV
The following applies: at 0.1 µM.

Experiment [3] addresses T2, Ephrin type-B receptor 3 (Homo sapiens). The conditions noted are these: at 1 µM.
For experiment [4], the target named is T3, Ephrin type-B receptor 4 (Homo sapiens) (UniProt P54760).
T3 sequence (whole entry): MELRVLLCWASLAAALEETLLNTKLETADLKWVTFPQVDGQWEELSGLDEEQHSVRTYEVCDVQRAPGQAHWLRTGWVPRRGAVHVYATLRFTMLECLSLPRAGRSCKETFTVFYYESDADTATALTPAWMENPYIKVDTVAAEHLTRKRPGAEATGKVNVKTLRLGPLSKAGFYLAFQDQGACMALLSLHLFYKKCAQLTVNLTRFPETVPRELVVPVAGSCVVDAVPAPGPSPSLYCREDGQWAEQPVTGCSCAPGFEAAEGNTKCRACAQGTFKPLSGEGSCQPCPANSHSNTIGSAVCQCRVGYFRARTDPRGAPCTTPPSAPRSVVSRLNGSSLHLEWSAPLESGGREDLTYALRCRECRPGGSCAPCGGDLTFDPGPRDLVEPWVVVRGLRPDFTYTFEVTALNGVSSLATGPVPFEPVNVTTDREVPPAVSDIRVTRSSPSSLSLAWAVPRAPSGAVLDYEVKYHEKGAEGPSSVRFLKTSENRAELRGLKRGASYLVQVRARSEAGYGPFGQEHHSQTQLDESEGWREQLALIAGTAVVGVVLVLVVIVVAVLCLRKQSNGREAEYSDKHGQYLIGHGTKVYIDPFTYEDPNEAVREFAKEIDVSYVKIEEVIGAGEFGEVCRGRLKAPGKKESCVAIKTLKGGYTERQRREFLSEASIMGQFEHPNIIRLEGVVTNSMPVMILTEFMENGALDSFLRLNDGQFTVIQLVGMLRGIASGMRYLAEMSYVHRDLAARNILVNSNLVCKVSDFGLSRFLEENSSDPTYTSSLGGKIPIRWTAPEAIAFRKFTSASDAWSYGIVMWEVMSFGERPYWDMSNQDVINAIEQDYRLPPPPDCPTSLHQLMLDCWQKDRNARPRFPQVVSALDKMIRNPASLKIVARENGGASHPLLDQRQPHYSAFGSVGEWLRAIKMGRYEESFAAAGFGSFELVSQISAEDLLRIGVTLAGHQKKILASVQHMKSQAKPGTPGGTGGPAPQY
The conditions noted are these: at 0.1 µM.

Experiment [5] concerns the target T3, Ephrin type-B receptor 4 (Homo sapiens). The conditions noted are these: at 1 µM.
Experiment [6] deals with Receptor tyrosine-protein kinase erbB-2 (Homo sapiens) (UniProt P04626). The following applies: at 0.1 µM.
Experiment [7] has the same target. The following applies: at 1 µM.
Experiment [8] deals with Receptor tyrosine-protein kinase erbB-4 (Homo sapiens) (UniProt Q15303). The conditions noted are these: at 0.1 µM.
Experiment [9] shares this target. The conditions noted are these: at 1 µM.
The target in experiment [10] is Tyrosine-protein kinase Fer (Homo sapiens) (UniProt P16591). The conditions noted are these: at 0.1 µM.
Experiment [11] shares this target. The conditions noted are these: at 1 µM.
For experiment [12], the target named is Tyrosine-protein kinase Fes/Fps (Homo sapiens) (UniProt P07332). The following applies: at 0.1 µM.
Experiment [13] has the same target. The following applies: at 1 µM.
Experiment [14] addresses Fibroblast growth factor receptor 1 (Homo sapiens) (UniProt P11362). The following applies: at 0.1 µM.
For experiment [15] the target is unchanged. The conditions noted are these: at 1 µM.
The target in experiment [16] is Fibroblast growth factor receptor 2 (Homo sapiens) (UniProt P21802). The following applies: at 0.1 µM.
The target is the same in experiment [17]. The conditions noted are these: at 1 µM.
The target of experiment [18] is Fibroblast growth factor receptor 3 (Homo sapiens) (UniProt P22607). The conditions noted are these: at 0.1 µM.
The target is the same in experiment [19]. The following applies: at 1 µM.
The target in experiment [20] is Fibroblast growth factor receptor 4 (Homo sapiens) (UniProt P22455). The following applies: at 0.1 µM.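 Also: values are mean percent inhibition of FGFR4.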
Sequence of Fibroblast growth factor receptor 4 (Homo sapiens) (P22455 22-802 limits assumed): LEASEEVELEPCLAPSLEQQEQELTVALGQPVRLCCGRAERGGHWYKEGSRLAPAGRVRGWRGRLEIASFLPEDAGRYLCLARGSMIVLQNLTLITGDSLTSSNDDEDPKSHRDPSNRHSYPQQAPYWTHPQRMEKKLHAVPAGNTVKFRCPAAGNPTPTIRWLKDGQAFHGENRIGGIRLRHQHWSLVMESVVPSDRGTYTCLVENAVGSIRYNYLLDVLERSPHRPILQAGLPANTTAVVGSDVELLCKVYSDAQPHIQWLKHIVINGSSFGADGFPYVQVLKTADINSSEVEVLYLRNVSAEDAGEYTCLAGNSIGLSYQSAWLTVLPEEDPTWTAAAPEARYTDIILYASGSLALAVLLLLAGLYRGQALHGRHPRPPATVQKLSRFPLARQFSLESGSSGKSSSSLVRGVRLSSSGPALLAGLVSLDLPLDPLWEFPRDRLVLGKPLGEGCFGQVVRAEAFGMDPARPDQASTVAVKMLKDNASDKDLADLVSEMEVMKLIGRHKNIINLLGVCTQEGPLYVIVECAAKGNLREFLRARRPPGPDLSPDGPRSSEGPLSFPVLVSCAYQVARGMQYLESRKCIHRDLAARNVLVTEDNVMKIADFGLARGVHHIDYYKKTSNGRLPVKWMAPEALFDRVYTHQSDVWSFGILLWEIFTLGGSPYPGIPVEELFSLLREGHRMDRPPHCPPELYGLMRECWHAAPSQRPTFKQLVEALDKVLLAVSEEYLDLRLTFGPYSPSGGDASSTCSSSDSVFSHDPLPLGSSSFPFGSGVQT

Sequence of Tyrosine-protein kinase Fer (Homo sapiens) (P16591 whole entry, looked up): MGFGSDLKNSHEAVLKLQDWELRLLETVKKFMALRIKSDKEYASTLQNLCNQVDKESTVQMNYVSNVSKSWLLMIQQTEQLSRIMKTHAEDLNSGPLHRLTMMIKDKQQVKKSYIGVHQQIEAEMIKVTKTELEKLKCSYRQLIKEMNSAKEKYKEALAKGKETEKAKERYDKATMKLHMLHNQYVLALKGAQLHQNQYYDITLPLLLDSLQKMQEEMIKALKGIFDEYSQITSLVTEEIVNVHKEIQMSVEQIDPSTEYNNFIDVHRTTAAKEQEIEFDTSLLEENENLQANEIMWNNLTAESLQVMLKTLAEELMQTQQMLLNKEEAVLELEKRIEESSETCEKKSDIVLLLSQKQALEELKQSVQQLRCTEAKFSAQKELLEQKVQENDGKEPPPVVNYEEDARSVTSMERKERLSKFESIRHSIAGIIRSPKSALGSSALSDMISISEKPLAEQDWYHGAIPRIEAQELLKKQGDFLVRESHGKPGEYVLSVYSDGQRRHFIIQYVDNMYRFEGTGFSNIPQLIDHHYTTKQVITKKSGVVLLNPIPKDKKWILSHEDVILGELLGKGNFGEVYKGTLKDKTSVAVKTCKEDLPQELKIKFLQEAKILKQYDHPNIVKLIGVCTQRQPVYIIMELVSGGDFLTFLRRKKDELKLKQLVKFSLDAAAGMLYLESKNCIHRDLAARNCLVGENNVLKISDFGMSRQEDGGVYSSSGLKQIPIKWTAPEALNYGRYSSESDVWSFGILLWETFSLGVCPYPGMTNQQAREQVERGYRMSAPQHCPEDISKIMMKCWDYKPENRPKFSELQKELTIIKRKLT
Sequence of Receptor tyrosine-protein kinase erbB-4 (Homo sapiens) (Q15303 whole entry): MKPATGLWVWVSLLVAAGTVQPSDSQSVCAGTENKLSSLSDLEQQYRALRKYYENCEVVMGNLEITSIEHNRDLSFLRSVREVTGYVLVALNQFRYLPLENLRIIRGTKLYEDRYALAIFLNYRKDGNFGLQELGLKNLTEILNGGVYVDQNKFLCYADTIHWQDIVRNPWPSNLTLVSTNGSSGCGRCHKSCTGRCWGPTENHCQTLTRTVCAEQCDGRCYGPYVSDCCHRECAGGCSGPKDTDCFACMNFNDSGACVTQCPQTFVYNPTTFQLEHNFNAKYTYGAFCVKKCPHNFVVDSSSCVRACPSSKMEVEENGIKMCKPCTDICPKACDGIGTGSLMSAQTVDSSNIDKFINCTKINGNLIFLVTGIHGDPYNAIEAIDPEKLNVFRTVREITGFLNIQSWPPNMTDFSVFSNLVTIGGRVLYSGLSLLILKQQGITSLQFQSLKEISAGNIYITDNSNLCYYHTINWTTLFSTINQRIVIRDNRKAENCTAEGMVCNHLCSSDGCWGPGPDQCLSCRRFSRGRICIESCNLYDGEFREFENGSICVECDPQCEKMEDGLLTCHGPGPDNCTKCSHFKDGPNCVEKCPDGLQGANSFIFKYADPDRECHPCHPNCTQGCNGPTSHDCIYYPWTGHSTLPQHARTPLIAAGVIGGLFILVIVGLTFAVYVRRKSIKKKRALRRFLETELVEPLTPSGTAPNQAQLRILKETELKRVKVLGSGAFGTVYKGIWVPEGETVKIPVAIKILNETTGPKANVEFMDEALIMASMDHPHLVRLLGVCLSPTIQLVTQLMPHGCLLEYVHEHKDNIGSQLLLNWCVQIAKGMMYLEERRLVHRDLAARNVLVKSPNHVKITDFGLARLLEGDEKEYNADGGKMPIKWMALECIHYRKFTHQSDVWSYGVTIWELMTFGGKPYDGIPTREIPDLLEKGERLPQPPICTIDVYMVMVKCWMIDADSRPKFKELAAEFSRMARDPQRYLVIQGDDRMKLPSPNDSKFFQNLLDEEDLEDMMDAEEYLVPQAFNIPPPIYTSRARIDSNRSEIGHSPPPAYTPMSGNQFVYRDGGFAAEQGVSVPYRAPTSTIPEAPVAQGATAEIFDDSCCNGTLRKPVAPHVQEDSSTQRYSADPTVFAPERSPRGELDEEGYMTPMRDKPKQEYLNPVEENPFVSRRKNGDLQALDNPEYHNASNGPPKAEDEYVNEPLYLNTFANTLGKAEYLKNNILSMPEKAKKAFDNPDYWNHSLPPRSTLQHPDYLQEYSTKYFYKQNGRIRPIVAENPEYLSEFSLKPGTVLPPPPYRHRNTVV
Sequence of Fibroblast growth factor receptor 2 (Homo sapiens) (P21802 22-821 limits assumed): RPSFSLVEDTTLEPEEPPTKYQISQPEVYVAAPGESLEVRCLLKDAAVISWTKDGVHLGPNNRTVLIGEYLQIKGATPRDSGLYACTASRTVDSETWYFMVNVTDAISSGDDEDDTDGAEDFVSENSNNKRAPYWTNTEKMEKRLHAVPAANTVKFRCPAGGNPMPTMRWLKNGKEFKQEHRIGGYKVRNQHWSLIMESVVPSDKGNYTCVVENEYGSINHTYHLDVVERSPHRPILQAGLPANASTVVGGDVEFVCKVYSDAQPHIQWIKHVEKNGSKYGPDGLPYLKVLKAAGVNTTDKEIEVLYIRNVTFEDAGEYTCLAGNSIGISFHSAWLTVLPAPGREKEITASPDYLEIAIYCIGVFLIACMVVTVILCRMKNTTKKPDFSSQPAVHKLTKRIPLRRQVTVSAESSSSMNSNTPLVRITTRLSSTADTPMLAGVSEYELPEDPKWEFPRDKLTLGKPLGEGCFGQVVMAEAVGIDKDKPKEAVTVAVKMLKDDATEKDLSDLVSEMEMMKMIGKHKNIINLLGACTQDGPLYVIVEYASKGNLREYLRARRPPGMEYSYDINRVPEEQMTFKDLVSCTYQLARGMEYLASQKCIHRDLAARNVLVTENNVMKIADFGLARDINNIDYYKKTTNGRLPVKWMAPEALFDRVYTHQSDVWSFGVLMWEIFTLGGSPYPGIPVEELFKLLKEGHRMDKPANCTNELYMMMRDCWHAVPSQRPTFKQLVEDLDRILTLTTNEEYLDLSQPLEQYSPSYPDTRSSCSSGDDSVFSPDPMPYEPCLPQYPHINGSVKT
Sequence of Receptor tyrosine-protein kinase erbB-2 (Homo sapiens) (P04626 whole entry): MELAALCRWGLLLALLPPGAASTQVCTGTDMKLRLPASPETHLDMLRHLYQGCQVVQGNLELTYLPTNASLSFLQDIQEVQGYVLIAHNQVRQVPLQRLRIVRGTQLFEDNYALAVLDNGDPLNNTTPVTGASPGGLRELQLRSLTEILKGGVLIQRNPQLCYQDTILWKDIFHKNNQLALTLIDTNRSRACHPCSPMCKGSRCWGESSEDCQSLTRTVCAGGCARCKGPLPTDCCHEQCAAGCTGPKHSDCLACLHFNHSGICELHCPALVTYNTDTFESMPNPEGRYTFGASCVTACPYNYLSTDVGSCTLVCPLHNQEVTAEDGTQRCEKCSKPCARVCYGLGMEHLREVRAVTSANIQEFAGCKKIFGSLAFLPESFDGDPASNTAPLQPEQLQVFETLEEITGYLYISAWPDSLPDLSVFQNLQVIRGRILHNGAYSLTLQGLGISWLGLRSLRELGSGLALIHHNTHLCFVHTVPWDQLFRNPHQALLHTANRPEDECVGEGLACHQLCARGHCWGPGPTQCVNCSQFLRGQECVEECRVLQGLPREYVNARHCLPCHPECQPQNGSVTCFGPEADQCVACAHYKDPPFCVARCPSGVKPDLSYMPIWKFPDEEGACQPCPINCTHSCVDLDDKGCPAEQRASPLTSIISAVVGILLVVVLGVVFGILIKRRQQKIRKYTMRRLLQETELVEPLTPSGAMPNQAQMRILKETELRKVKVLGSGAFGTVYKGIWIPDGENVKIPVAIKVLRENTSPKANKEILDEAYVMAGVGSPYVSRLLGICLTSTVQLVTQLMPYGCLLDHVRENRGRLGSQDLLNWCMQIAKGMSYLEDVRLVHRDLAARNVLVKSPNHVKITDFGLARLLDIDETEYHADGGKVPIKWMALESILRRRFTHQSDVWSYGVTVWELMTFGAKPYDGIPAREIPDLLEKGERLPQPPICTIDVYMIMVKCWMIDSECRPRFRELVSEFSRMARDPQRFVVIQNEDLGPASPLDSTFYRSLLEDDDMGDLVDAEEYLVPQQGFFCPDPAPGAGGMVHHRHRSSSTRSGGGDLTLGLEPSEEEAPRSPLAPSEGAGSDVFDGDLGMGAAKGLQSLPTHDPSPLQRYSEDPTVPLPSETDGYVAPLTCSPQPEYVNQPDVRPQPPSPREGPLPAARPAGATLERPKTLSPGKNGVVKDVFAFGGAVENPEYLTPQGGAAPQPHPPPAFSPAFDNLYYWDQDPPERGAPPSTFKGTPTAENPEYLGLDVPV

Turning to `CS(=O)(=O)CCNCc1ccc(-c2ccc3ncnc(Nc4ccc(OCc5cccc(C(F)(F)F)c5)cc4)c3c2)o1`, the inhibition in [1] was 6.28%; in experiment [2], 3.02%; in experiment [3], 3.57%; in experiment [4], 0.6%; in experiment [5], 2.19%; in [6], 4.88%. The inhibition in experiment [7] was 3.5%; in experiment [8], 7.3%; in experiment [9], 28.5%; in experiment [10] it was -1.96%; in experiment [11], 0.74%; in experiment [12] it was 3.52%. Besides, the inhibition in experiment [13] turned out to be 4.12%; in experiment [14], 6.33%; in experiment [15], 10.8%; in experiment [16], 6.07%; in experiment [17] it was 14.2%; in experiment [18] it was 9.13%. Besides, the inhibition in experiment [19] was found to be 10.7%; in experiment [20] it was 4.16%.

With `CCOc1ccc2c(-c3ccnc(Nc4cc(OC)cc(C(F)(F)F)c4)n3)cnn2n1`, the inhibition was 8.72% in experiment [1]; 2.9% in experiment [2]; 1.21% in [3]; 2.17% in experiment [4]; 1.74% in [5]; 2.32% in experiment [6]. Moreover, the inhibition came out at 2.46% in experiment [7]; 4.82% in experiment [8]; 4.44% in experiment [9]; 2.36% in experiment [10]; 8.05% in experiment [11]; 0.16% in [12]. The inhibition is 0.05% in [13]; 4.3% in experiment [14]; -0.38% in experiment [15]; -1.84% in [16]; 3.9% in [17]; 1.13% in experiment [18]. Also, the inhibition in [19] was 2.09%; in experiment [20] it was 0.25%.

For `CN1CCC(C(=O)Nc2n[nH]c3nc(-c4ccc(O)cc4)c(Br)cc23)CC1`, the inhibition in experiment [1] is 8.11% and 8.66%; in experiment [2], 1.14% and 1.43%; in experiment [3] it was 1.83% and 4.59%; in [4], -1.77% and 1.07%; in experiment [5] it was -1.46% and 4.54%; in [6], 6.86% and 3.66%. Besides, the inhibition in [7] was 7.03% and 4.93%; in [8] it was 6.26% and 5.04%; in experiment [9], 8.49% and 8.92%; in experiment [10], 4.47% and -1.58%; in [11], 5.19% and 5.02%; in experiment [12], 2.73% and 2.03%. In addition, the inhibition is 2.01% and 1.81% in [13]; -1.64% and 2.05% in experiment [14]; -0.75% and 5.39% in [15]; -0.3% and 14.5% in [16]; 2.81% and 5.43% in experiment [17]; 1.48% and 6.04% in experiment [18]. The inhibition in experiment [19] is 1.79% and 4.41%; in experiment [20], 6.09%.

`CN(C)CCNC(=O)Nc1ccc(N(C)c2ccnc(Nc3ccc(CS(C)(=O)=O)cc3)n2)cc1`: the inhibition amounted to 15.1% in experiment [1]; 5.05% in experiment [2]; 1.99% in [3]; 2.45% in [4]; 3.65% in experiment [5]; 0.75% in [6]. The inhibition in experiment [7] was -0.72%; in [8] it was 8.93%; in experiment [9] it was 9.37%; in experiment [10], 4.17%; in experiment [11] it was 12.4%; in [12], 3.36%. Besides, the inhibition came out at 6.7% in experiment [13]; 27.9% in experiment [14]; 9.1% in experiment [15]; 5.38% in [16]; 8.82% in [17]; 6.17% in [18]. For the same molecule, the figures for the inhibition in experiment [19] and in experiment [20] were 5.98% and 1.63%, respectively.
